Source: PubChem
TRb-SRC2 inh = inhibitors of human thyroid hormone receptor beta-SRC2 interaction. P10828. AID 1469. 280,000 compounds, 0.065% hits. TRbeta-SRC2 peptide binding, fluorescence polarization; receptor liganded with 1 µM T3. Potency, µM (top dose mostly 106 µM), for the others: top-dose activity change, negative = inhibition, usual class: inhibitors;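 note: potency is the fitted concentration of half-maximal effect; plate controls were bound peptide for no effect and peptide without receptor for full effect; nearly all actives have a fitted effect of over 50% in size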
Target sequence (P10828 whole entry, looked up): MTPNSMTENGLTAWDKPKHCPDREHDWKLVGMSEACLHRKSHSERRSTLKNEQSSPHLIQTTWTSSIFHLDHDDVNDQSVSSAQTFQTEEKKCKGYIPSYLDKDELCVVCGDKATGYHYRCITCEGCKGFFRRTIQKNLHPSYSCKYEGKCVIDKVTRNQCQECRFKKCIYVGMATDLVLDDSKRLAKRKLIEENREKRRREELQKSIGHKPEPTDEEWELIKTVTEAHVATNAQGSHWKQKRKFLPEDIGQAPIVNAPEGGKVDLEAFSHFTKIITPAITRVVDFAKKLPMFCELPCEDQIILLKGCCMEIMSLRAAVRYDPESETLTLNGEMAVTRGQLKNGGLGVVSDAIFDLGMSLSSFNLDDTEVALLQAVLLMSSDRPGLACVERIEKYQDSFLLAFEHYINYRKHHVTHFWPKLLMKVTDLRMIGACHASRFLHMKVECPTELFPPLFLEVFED
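Quantitative HTS by FP: 0.6 uM TRb LBD, 20 nM labeled SRC2 20-mer, 1 uM T3, 5% DMSO; 5 hr ambient incubation; % activity per concentration and potencies from concentration series.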
Tau fluor counter = counter-screen for tau fibril formation inhibitors | tau K18 P301L Alexa594 fluorescence, heparin fibrillization | Potency, µM (top dose mostly 57.7 µM), for the others: at the top dose activity change, negative = decrease | 280,000 compounds, 0.93% hits; note: potency is the fitted concentration of half-maximal effect; nearly all actives have a fitted effect of over 55% in size
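Human tau K18 P301L (15 uM unlabeled, 0.24 uM Alexa 594-labeled) in 100 mM sodium acetate pH 7 with 20 uM heparin, 6 hr at 37 C. ThT 30 uM added, 1 hr ambient; Alexa 594 FP and total fluorescence read at 555/632 nm.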
TR SRC2 fluor cs = Texas Red fluorescence interference in TRb-SRC2 counter-screen; TRb/SRC2 Texas Red total fluorescence interference; Potency, µM (top dose mostly 106 µM), for inactives: at the highest dose fluorescence change, negative = quenching; 280,000 compounds, 0.29% hits; active = well fitted curve in either direction with a large enough effect; inconclusive = small, poorly fitted or top-dose-only effect; note: potency is the fitted concentration of half-maximal effect
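Human TRβ ligand-binding domain (0.6 uM) and Texas Red SRC2 peptide (20 nM) in Tris buffer with 1 uM T3 and 5% DMSO were incubated with pinned compound for 5 hr at ambient temperature. Total fluorescence was computed as S + 2P (555/632 nm).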
Tau fibril FP = tau fibrillization inhibition (FP); P10636; K18 P301L tau heparin fibrillization, Alexa594 FP, 6 h; Potency, µM (series often up to 57.7 µM), without a hit: at the highest dose activity, negative = inhibition, hits mostly inhibitors; 280,000 compounds, 0.39% hits; AID 1468; note: potency is the fitted concentration of half-maximal effect; nearly all actives have a fitted effect of over 55% in size
Target sequence (P10636 561-689 P618L limits assumed): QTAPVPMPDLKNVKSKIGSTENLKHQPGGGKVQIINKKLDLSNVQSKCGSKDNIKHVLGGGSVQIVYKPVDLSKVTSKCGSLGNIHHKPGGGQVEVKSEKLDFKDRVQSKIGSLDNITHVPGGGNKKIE
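Steps: dispense K18 P301L tau (15 uM plus 0.24 uM Alexa 594 tracer, final) in pH 7 sodium acetate; add compound; add heparin (20 uM final); incubate 6 hr, 37 C; add ThT (30 uM final); after 1 hr ambient, read FP.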
PNC assembly inh = blocks assembly of the perinucleolar compartment. PC3M PTB-GFP, PNC prevalence imaging, 16 h; stronger effect = lower value. activity change (PNC), negative = inhibition, % at 10 µM. 140,000 compounds, 3.1% hits. AID 2417;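 active = readout at or below -70, meaning at least 70% loss of cells showing the perinucleolar compartment, a nuclear body marking cancer cells; inconclusive = readout between -30 and a set limit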;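 note: plate controls were DMSO wells for no effect and camptothecin positive control wells for full effect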
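Compounds are pinned in duplicate onto adhered PC3M cells stably expressing GFP-tagged PTB and incubated 16 h at 37 C. Cells are then fixed, nuclei stained with Hoechst, and PNC-positive cells counted.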
Tau fibril ThT = inhibitors of human tau fibril formation, thioflavin T binding; P10636; recombinant tau K18 P301L, heparin-induced fibrillization, ThT fluorescence; Potency, µM (top dose mostly 57.4 µM), without a hit: top-dose activity, negative = inhibition, hits mostly inhibitors; 270,000 compounds, 2.1% hits; note: potency is the fitted concentration of half-maximal effect; nearly all actives have a fitted effect of over 55% in size
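Using a mix of unlabeled (15 uM) and Alexa 594-labeled (0.24 uM) tau K18 P301L, heparin-triggered fibrillization over 6 hr at 37 C was scored by ThT fluorescence.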
Starred values were filed as active, the others as inactive; ? = inconclusive; . = not tested or not shown; [ ] = dose if it differs, or a comment. An excerpt weighted towards active compounds, which were near 4.6% of everything screened. Unless noted, calls come from the whole dose curve; as a rule, active = well fitted curve in the direction sought with a large enough effect; inconclusive = small, poorly fitted or top-dose-only effect, or another doubt; inactive = no such curve, though single readings can be large; an effect the other way counts as inactive or inconclusive. Unless noted, % is set by controls: 0 for no effect and ±100 for the full control effect.

SMILES | TRb-SRC2 inh | Tau fluor counter | TR SRC2 fluor cs | Tau fibril FP | PNC assembly inh | Tau fibril ThT
Cc1cc(C)c(S(=O)(=O)N(C)CC(N)=O)c(C)c1 | -17.3% | -7.5% | 2.2% | -7.6% | -84.9* | -5.0%
N#C/C(=N\Nc1ccc(S(=O)(=O)N2CCCCC2)cc1)C(N)=S | 4.1%[53 µM] | -13.2% | -4.3%[53 µM] | -5.1% | 21.5 | 12.6µM*
Cc1cc(C)nc(NC(=O)CCC2CCCC2)c1 | 8.6% | -2.6% | -3.5% | -1.9% | -14.0 | -3.4%
[O-]/[N+](=C\c1ccncc1)c1ccc(Br)cc1 | 0.2% | -25.1% | 0.8% | ? | ? | 31.6µM*
CCOc1cc(/C=C2\SC(=O)N(CC(=O)Nc3ccccc3F)C2=O)cc([N+](=O)[O-])c1O | -0.8% | ? | -2.9% | 5.0% | . | 7.94µM*
Cn1nccc1C(=O)c1ccc(Cl)cc1 | -2.9% | -0.2% | -0.2% | -1.3% | 2.5 | -5.1%
COC(=O)Nc1nc(-c2ccccc2)c(C(=O)c2ccccc2)s1 | -13.4% | ? | -1.2% | -11.8% | -98.1* | -20.8%
Cn1c(NC(=O)c2ccc(F)cc2)c(-c2cccs2)c(=O)c2ccccc21 | -3.0% | -23.9% | -0.5% | 4.0% | . | -16.8%
COc1ccc(OC)c(Nc2nc(-c3sc(NC(=O)C(C)(C)C)nc3C)cs2)c1 | 4.7% | 14.1µM*[quencher] | -1.0% | 13.6% | 7.0 | ?
CC1CC(NC(=O)c2cnc3n(c2=O)CCS3)CC(C)(C)C1 (stereo not given) | -5.3% | -4.7% | -1.1% | -5.3% | . | 1.1%
Cn1cccc1/C=C1\SC(=O)N(CC(=O)Nc2ccc(Cl)cc2)C1=O | -1.4% | ? | -2.0% | -9.3% | 27.0 | ?
COc1cc2c(C(=O)N3CCN(Cc4ccc5c(c4)OCO5)CC3)cn(C)c(=O)c2cc1OC | -11.7% | -6.3% | 0.0% | 4.3% | 55.1 | -8.8%
COC(=O)C(Cc1ccccc1)NC(=O)C(CC(C)C)NC(=O)OC(C)(C)C (stereo not given) | 2.5% | 3.4% | -0.4% | -5.1% | -112.0* | 1.1%
CCOC(=O)c1ccc(NC(=O)c2c(NC(=O)CCC(=O)O)sc3c2CCCCC3)cc1 | 0.1%[53 µM] | -2.0% | -0.3%[53 µM] | -14.7% | . | ?
CN(CC(O)Cn1cnc2c1c(=O)n(C)c(=O)n2C)c1ccccc1 (stereo not given) | -2.5% | -9.3% | -0.6% | 4.2% | . | -5.1%
Fc1ccc(-c2cc(-c3ccccc3)nc(-n3cccn3)n2)cc1 | -1.4% | -16.9% | -2.4% | -12.5% | . | ?
CCOCC(=O)Nc1cccc(OC)c1 | 0.3% | -0.1% | -3.7% | 0.0% | -88.5* | 0.8%
S=C(NCCc1ccccn1)NC1CC2CCC1C2 (stereo not given) | -4.0% | 10.1%[11.6 µM] | -8.0% | -1.4%[11.6 µM] | . | .
O=C(O)c1ccccc1C(=O)c1ccc(Oc2ccccc2)cc1 | 4.8% | 4.9% | -1.2% | -9.4% | -85.0* | 10.4%
Cc1ccc(CNC(=O)C2CCN(S(=O)(=O)c3cccc4nonc34)CC2)cc1 | -3.8% | -12.1% | 0.6% | -9.3% | . | -1.5%
O=C(c1ccccc1CCc1ccccc1)N1CCN(c2ccccn2)CC1 | 7.2% | -2.1% | 0.2% | 4.0% | -83.7* | -8.3%
OC(CNCCC1C=Nc2ccccc21)Cn1c2ccc(Cl)cc2c2cc(Cl)ccc21 (stereo not given) | -7.0%[53 µM] | 3.16µM*[quencher] | -1.1%[53 µM] | ? | ? | ?
O=C1CC(c2ccco2)CC(O)=C1C=Nc1cc(Cl)ccc1Cl (stereo not given) | 7.9%[53 µM] | -18.1% | -5.5%[53 µM] | ? | -24.4 | 22.4µM*
Cc1ccc(-n2nc(-c3ccc(N)cc3)cc2N)cc1 | -1.3% | -19.8% | -1.9% | 16.6% | -22.2 | ?
O=C(Nc1ccccc1)Nc1sccc1-c1nc2ccccc2s1 | 5.8% | ? | 6.7% | ? | . | ?
SMILES | TRb-SRC2 inh | Tau fluor counter | TR SRC2 fluor cs | Tau fibril FP | PNC assembly inh | Tau fibril ThT
CN(C)c1ccc(C(CNC(=O)c2ccccc2)c2c[nH]c3ccccc23)cc1 (stereo not given) | 0.0% | 14.1µM*[quencher] | -3.3% | ? | 68.6 | ?
COc1ccccc1N1CCN(CC(=O)NCC2CCCO2)CC1 (stereo not given) | -3.6% | -5.4% | 0.4% | -5.1% | -118.9* | -7.8%
CN(C)CCNC(=O)C1CCN(c2ncnc3c2nc2n3CCCCC2)CC1 | -9.6% | 8.4% | 25.1µM*[quencher] | -1.1% | . | 9.2%
CCCc1ccc(Oc2cc(C)nc(N3CCOCC3)n2)cc1 | 5.9% | -8.1% | -0.6% | 4.8% | 37.1 | -7.9%
Cc1cccc(-n2ncc(C#N)c2N)c1 | -13.3% | 2.9% | -0.5% | 0.3% | 14.7 | 5.5%
Cc1ccccc1CNC(=O)Cn1c(=O)c2cccn2c2cccnc21 | 3.8% | 2.7% | -0.6% | 3.3% | . | 3.1%
CNC(=O)c1sc(-c2ccc(Cl)cc2)nc1C | -8.5% | -2.9% | -0.3% | 2.6% | -89.9* | -2.6%
CCOC(=O)c1cc(CC)sc1NC(=O)c1cc(OC)c(OC)c(OC)c1 | -0.1% | -13.1% | -0.2% | 2.5% | 14.1 | -27.4%
CCOc1ccc(S(=O)(=O)NCc2csc(C)n2)cc1 | -1.0% | 5.3% | -0.3% | 2.6% | -90.7* | 0.9%
CN(C)c1ccc(C(CNC(=O)c2cccc(C(F)(F)F)c2)N2CCCC2)cc1 (stereo not given) | 6.5% | -17.8% | -2.6% | 11.7% | . | -16.2%
CC(=O)CSc1nc(N(C)C)nc(N(C)C)n1 | 5.5% | 4.2% | -3.0% | -2.5% | . | 2.9%
O=C1CC(N2CCN(c3ccccc3Cl)CC2)C(=O)N1c1ccccc1 (stereo not given) | 4.7% | 0.4% | -6.0% | ? | -11.5 | -6.3%
O=C(O)c1ccc(N=NNc2cccc([N+](=O)[O-])c2)cc1 | 1.9% | -9.4% | 0.4% | 5.9% | . | ?
FC(F)Sc1nnc(-c2cccs2)n1-c1ccccc1 | 2.9% | 5.8% | 2.6% | -1.0% | -80.1* | 1.1%
COc1ccc(CCC(=O)NC2=NCCS2)cc1OC | -9.7% | -5.3% | -2.7% | 2.3% | -100.0* | -7.0%
COc1ccc(-n2c(-c3cccc(C)c3[N+](=O)[O-])n[nH]c2=S)cc1 | -4.0% | 2.2% | -3.0% | 6.4% | -109.4* | -4.2%
Cc1ccc(C)c(CSc2nnc(-c3ccccn3)n2N)c1 | -5.0% | 3.7% | -2.7% | 1.8% | ? | 6.0%
COc1cc(C(=O)CSc2nncn2C)cc(OC)c1OC | -14.1% | -9.9% | -0.4% | -4.0% | -110.7* | -9.8%
